According to PubChem BioAssay:
Activity calls are given as the source filed them.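 How the source made its calls: active means mean z-score across replicates of 1.96 or higher in either the MELAS or the Rieske mutant cell line; inactive means the rest.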

assay: viability loss with induced miR-34 in A549 – imaging, A549 dox-inducible miR-34, nuclei and caspase counts, primary screen (AID 1347080); settings: A549 miR-34 inducible, Hoechst nuclei count, 48 h; measured here: total cells with miR-34 induction; stronger effect = lower value
Further: test concentration not given here.

| Compound | cell count |
| --- | --- |
| Cc1cccc(-c2nn3c(c2-c2ccnc4ccc(C(N)=O)cc24)CCC3)n1 | 8480 |
| CN1C[C@@H]2c3ccccc3Oc3ccc(Cl)cc3[C@H]2C1 | 6350 |
| Nc1nc(OCc2cc(Br)cs2)c2[nH]cnc2n1 | 7150 |

same assay, conditions: A549 miR-34 inducible, Hoechst nuclei count, 48 h; measured here: total cells without miR-34 induction

| Compound | cell count |
| --- | --- |
| Cc1cccc(-c2nn3c(c2-c2ccnc4ccc(C(N)=O)cc24)CCC3)n1 | 9100 |
| CN1C[C@@H]2c3ccccc3Oc3ccc(Cl)cc3[C@H]2C1 | 7170 |
| Nc1nc(OCc2cc(Br)cs2)c2[nH]cnc2n1 | 8940 |

assay: MELAS cybrid and Rieske KO viability enhancers – cell-based, MELAS cybrids, Rieske KO mouse fibroblasts, CellTiter-Glo, primary screen (AID 1508586); settings: MELAS cybrid survival, low glucose, CellTiter-Glo 48 h; stronger effect = higher value;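 further: z relative to plate mean and SD of compound and empty wells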

| Compound | z-score |
| --- | --- |
| Cc1cccc(-c2nn3c(c2-c2ccnc4ccc(C(N)=O)cc24)CCC3)n1 | -0.309 (inactive) |
| CN1C[C@@H]2c3ccccc3Oc3ccc(Cl)cc3[C@H]2C1 | -0.348 (inactive) |
| Nc1nc(OCc2cc(Br)cs2)c2[nH]cnc2n1 | -0.686 (inactive) |

same assay, conditions: Rieske KO mouse fibroblast survival, low glucose, CellTiter-Glo 72 h

| Compound | z-score |
| --- | --- |
| Cc1cccc(-c2nn3c(c2-c2ccnc4ccc(C(N)=O)cc24)CCC3)n1 | 1.2 |
| CN1C[C@@H]2c3ccccc3Oc3ccc(Cl)cc3[C@H]2C1 | 0.514 |
| Nc1nc(OCc2cc(Br)cs2)c2[nH]cnc2n1 | -2.22 |
